# AGP1-GFP MLPCN: modulators of TOR pathway AGP1-GFP in S. cerevisiae; S. cerevisiae AGP1-GFP multiplex flow cytometry, 3 h; GFP as percent of DMSO wells; GFP response vs DMSO, % at 10 µM; 320,000 tested, 0.02% active; AID 2066;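 active = GFP response relative to DMSO above a set limit, near screen average plus 3 SD, cut at about 150% in these data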;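 note: median GFP channel fluorescence of the gated AGP1 strain per well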
# LAP4-GFP MLPCN: modulators of TOR pathway LAP4-GFP in S. cerevisiae. S. cerevisiae LAP4-GFP multiplex, flow cytometry GFP, 3 h; median GFP as percent of DMSO wells. GFP response vs DMSO, % at 10 µM. 320,000 tested, 0.34% active. AID 2023;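 active = GFP response vs DMSO above a set limit, about the screen mean plus 3 SD, cut at about 150% in these data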
# MEP2 TOR yeast: yeast TOR pathway MEP2-GFP modulation | GFP response vs DMSO, % at 10 µM | 330,000 tested, 0.51% active | S. cerevisiae MEP2-GFP strain, flow cytometry GFP, 3 h; 100% = DMSO control level | AID 2016;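 active = GFP response versus DMSO above a set limit, roughly screen mean plus 3 SD, cut at about 180% in these data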;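 note: median GFP fluorescence of the barcode-gated MEP2-GFP cells per well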
# CIT2-GFP yeast: yeast TOR pathway CIT2-GFP modulation; GFP response vs DMSO, % at 10 µM; S. cerevisiae CIT2-GFP strain, flow cytometry, 3 h; 100 means same as DMSO wells; AID 2029; 320,000 tested, 0.065% active;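 active = GFP response relative to DMSO above a set limit, near the screen mean plus 3 SD, cut at about 150% in these data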;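 note: ratio of well median GFP fluorescence to mean of DMSO wells on the plate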
# RPL19A-GFP yeast: modulators of TOR pathway RPL19A-GFP in S. cerevisiae; S. cerevisiae RPL19A-GFP strain, flow cytometry, 3 h; hits give low values; percent response vs DMSO, % at 10 µM; 330,000 tested, 0.3% active;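 active = percent response vs DMSO below 50%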;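 note: median channel GFP fluorescence of the barcoded RPL19A-GFP strain; ratio of sample median GFP to plate DMSO average so 100% = DMSO; lower means less RPL19A-GFP as with rapamycin TOR inhibition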
# LAP4-GFP pick2: yeast LAP4-GFP modulation, second cherry pick | AID 2621 | S. cerevisiae LAP4-GFP strain, flow cytometry GFP, 3 h | shares compounds with LAP4-GFP MLPCN | 590 tested, 20% active | GFP response vs DMSO, % at 10 µM;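 active = GFP signal as percent of the solvent control above about 150%, meaning raised reporter expression, limit read from the data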;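 note: ratio of well median GFP fluorescence to plate DMSO mean so 100% = DMSO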
# MEP2 cherry2: yeast MEP2-GFP modulation, second cherry pick | shares compounds with LAP4-GFP MLPCN | S. cerevisiae MEP2-GFP strain, flow cytometry GFP, 3 h | GFP response vs DMSO, % at 10 µM | 590 tested, 10% active | AID 2622;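 active = GFP signal above 150% of the solvent control wells, that is a rise of more than half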;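 note: median channel GFP fluorescence of all gated yeast cells per well; ratio of median GFP to plate DMSO average so 100% = DMSO level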
# RPL19A GFP CP2: reconfirmed modulator of RPL19A-GFP TOR reporter in yeast | 590 tested, 3% active | shares compounds with LAP4-GFP MLPCN | GFP response vs DMSO, % at 10 µM | S. cerevisiae RPL19A-GFP strain, flow cytometry GFP, 3 h; hits give low values; 100% means same as DMSO wells | AID 2623;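 active = under 65% GFP response relative to DMSO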;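 note: median GFP channel fluorescence per well over the all cells gate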
# CIT2-GFP pick2: yeast CIT2-GFP TOR reporter modulation, second cherry pick | shares compounds with LAP4-GFP MLPCN | S. cerevisiae CIT2-GFP strain, flow cytometry GFP, 3 h; DMSO control wells read 100% | GFP response vs DMSO, % at 10 µM | 590 tested, 8% active;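 active = GFP response vs DMSO above about 150%, limit read from the data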;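 note: median green fluorescence per well over all gated yeast cells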
# AGP1 GFP CP2: second confirmation of modulators of TOR reporter AGP1-GFP in yeast; shares compounds with LAP4-GFP MLPCN; S. cerevisiae AGP1-GFP strain, flow cytometry GFP, 3 h; percent response vs DMSO, % at 10 µM; 590 tested, under 10 active; AID 2643;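 active = over 150 percent of DMSO response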;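 note: median GFP channel fluorescence over all cells without mother daughter split; sample median GFP divided by mean DMSO control so 100% equals DMSO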
# s288c autofluor: yeast s288c autofluorescence artifact, counter-screen; shares compounds with LAP4-GFP MLPCN; S. cerevisiae s288c, 520 nm autofluorescence, flow cytometry, 3 h; hits give high values; zero means same as solvent-only cells; fluorescence change (kMESF span) at 33 µM; 610 tested, under 10 active; AID 2757;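 active = fluorescence span over the dose series, or activity score, above about 33, limit read from the data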
# Yeast autofl DR: TOR screen hit shows autofluorescence in yeast s288c. shares compounds with LAP4-GFP MLPCN. S. cerevisiae s288c parental, compound autofluorescence, flow cytometry, 3 h. fluorescence change (span) at 33 µM. 110 tested, under 10 active;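 active = fluorescence change span, or the activity score built from it, above 25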
# TORC1 bypass gr: stops wildtype yeast growth while TORC1 bypass cells still grow | shares compounds with LAP4-GFP MLPCN | S. cerevisiae BY4741 spot growth rating, 48-72 h; hits give low values | growth rating (0-3) at 30 µM | 120 tested, under 10 active | AID 504456;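 active = growth rating at most 1 for wild type yeast while the TORC1 bypass strain still grows fully, rated 3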
# * = called active by the depositor; ? = inconclusive; . = not tested or not shown; [ ] = remark or other dose. A selection: hits, their analogues and other compounds. The true share with any hit is near 0.92%.
SMILES,AGP1-GFP MLPCN,LAP4-GFP MLPCN,MEP2 TOR yeast,CIT2-GFP yeast,RPL19A-GFP yeast,LAP4-GFP pick2,MEP2 cherry2,RPL19A GFP CP2,CIT2-GFP pick2,AGP1 GFP CP2,others
Cc1cc(C)cc(OCC(=O)OCC(=O)NC2CC2)c1,112,183*,100,80,84,97,102,101,98,102,
Cc1cc(=O)c(C(=O)O)nn1-c1ccccc1C(F)(F)F,109,96,106,105,107,.,.,.,.,.,
COc1ccccc1N1CCN(C(=O)c2cc3c(=O)n4cccc(C)c4nc3s2)CC1,82,75,107,76,94,.,.,.,.,.,
O=C(NCCc1ccccc1)c1cnc2n(c1=O)CCS2,101,96,108,112,99,.,.,.,.,.,
COc1ccccc1-c1nc2s/c(=C\c3cccs3)c(=O)n2n1,80,180*,102,79,94,126,108,104,110,95,s288c autofluor=0.4
CCN(CC(=O)NC(C)(C)C)C(=O)COc1c(Cl)cc(Cl)c2ccc(C)nc12,86,227*,97,81,87,.,.,.,.,.,s288c autofluor=1
Cc1cccc(N=Nc2ccc(O)c3ncccc23)c1,102,165*[may fluoresce green],96,99,99,200*,129,104,131,108,s288c autofluor=1.6
COc1ccc(NC(=O)CN(C)C(=O)C2(c3ccccc3)CCCC2)cc1,112,152*,99,83,82,99,98,98,108,99,
Cc1ccc(SCC(=O)NNC(=O)CCS(=O)(=O)c2ccc(C)cc2)cc1,115,219*,109,87,76,105,101,99,103,99,
COc1ccc(Cn2nnc3c(=O)[nH]c(C(=O)NCCc4ccc(F)cc4)nc32)cc1OC,101,108,124,98,96,.,.,.,.,.,
COc1ccc2c(/C=C/c3cc[n+](C)cc3)c[nH]c2c1,117,150*,207*,210*,116,.,.,.,.,.,s288c autofluor=5.7
CC(C)NC(=O)CSc1nnc(-c2ccc(F)cc2)c2ccccc12,99,101,115,100,100,.,.,.,.,.,
CCCNc1nc(-c2cc(C(=O)Nc3ccccc3)on2)cc(C(C)C)n1,92,115,107,98,98,100,100,94,96,104,
Cc1[nH]n(-c2ccccc2)c(=O)c1C(c1ccccc1[N+](=O)[O-])C(C#N)C#N (stereo unspecified),83,168*,95,100,105,.,.,.,.,.,s288c autofluor=1.3
O=C(CSc1nnnn1C1CC2C=CC1C2)Nc1ccc(C(=O)O)cc1 (stereo unspecified),102,99,106,94,91,.,.,.,.,.,
O=C1ON=C(c2ccccc2)/C1=C/c1ccccc1,94,103,107,106,97,.,.,.,.,.,
COc1cc(/C=C/C(=O)N2CCN(C)CC2)cc(S(=O)(=O)N2CCc3ccccc32)c1OC,26,91,125,99,62,103,100,100,98,100,
Cc1[nH][nH]c(=O)c1C(c1ccc(-c2ccc(F)cc2)o1)c1c(C)[nH][nH]c1=O,98,100,106,98,107,.,.,.,.,.,
Cc1ccc(S(=O)(=O)N2CC(C(=O)O)=CC[C@H]2c2ccc(Cl)cc2)cc1,83,159*,89,89,97,111,93,97,97,95,s288c autofluor=-0.31
O=C(/C=C/c1ccccn1)c1ccc(Br)cc1O,88,155*,84,81,87,165*,119,91,96,95,s288c autofluor=1.5
Cc1cccn2c(=O)c3cc(C(=O)NCC4CCCO4)c(=N)n(Cc4cccnc4)c3nc12 (stereo unspecified),?,?,?,?,12*[may fluoresce violet],.,.,.,.,.,
COc1ccc(/C=C/C(=O)NC(=S)NNC(=O)c2cccnc2)cc1,107,101,104,111,103,.,.,.,.,.,
O=C(COC(=O)c1ccc([N+](=O)[O-])o1)NC1CCCc2ccccc21 (stereo unspecified),99,98,92,96,94,.,.,.,.,.,
O=C1N(c2ccccc2C(F)(F)F)O[C@]1(c1ccccc1)C1CCCCC1,71,85,89,99,95,107,102,105,115,107,s288c autofluor=-0.1
Cc1cccc(C)c1NC(=O)c1nc(S(=O)(=O)Cc2ccccc2)ncc1Cl,72,84,112,101,94,.,.,.,.,.,
SMILES,AGP1-GFP MLPCN,LAP4-GFP MLPCN,MEP2 TOR yeast,CIT2-GFP yeast,RPL19A-GFP yeast,LAP4-GFP pick2,MEP2 cherry2,RPL19A GFP CP2,CIT2-GFP pick2,AGP1 GFP CP2,others
Cc1ccc(NC(=O)C2CCN(S(=O)(=O)c3c(C)n[nH]c3C)CC2)c(C)c1,98,97,109,117,99,.,.,.,.,.,
COc1ccccc1NC(=O)CCC(=O)Nc1cc(OC)c(NC(=O)c2cccs2)cc1OC,97,96,98,95,102,.,.,.,.,.,
CC1=C(C(=O)Nc2ccccc2)C(c2cccnc2)n2ncnc2N1 (stereo unspecified),97,87,94,94,98,.,.,.,.,.,
CC1=NN(c2ccccc2)C(=O)C1C(c1ccccc1[N+](=O)[O-])C(C#N)C#N (stereo unspecified),.,.,.,.,.,.,.,.,.,.,Yeast autofl DR=0.42;TORC1 bypass gr=3
Cc1[nH]n(-c2ncc(-c3ccccc3)s2)c(=O)c1C(c1ccc(Cl)cc1)C(C#N)C#N (stereo unspecified),93,155*,86,88,90,.,.,.,.,.,s288c autofluor=0
O=C(Nc1cccc(-c2csc(Nc3cccc(C(F)(F)F)c3)n2)c1)c1ccccc1,93,141,100,107,102,.,.,.,.,.,
O=S1(=O)C=C(Sc2nc3ccccc3s2)c2ccccc21,90,172*,91,87,92,175*,106,104,141,94,s288c autofluor=0.2
C=CCN1C(=O)CSc2ccc(C(=O)NC(C)c3ccccc3)cc21 (stereo unspecified),111,102,102,106,110,.,.,.,.,.,
O=C(CN1C(=O)c2ccccc2S1(=O)=O)NCc1ccccc1Cl,22,81,299*,69,95,97,94,99,114,96,

# Screening data as filed in PubChem.
